Laboratory results reported in the supplement of paper PMC7695840.

System: Staphylococcus aureus MW2 delta-mecA (mecA-)
Test: normalized GFP fluorescence (growth of mecA- strain) (fraction of control range); higher = more growth of mecA- strain
Conditions: compound concentration: 150 uM; cefoxitin: subinhibitory; fluorescent label: GFP
In short: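 Pre-induced S. aureus MW2 cells carrying the gene (DsRed) and deletion cells lacking it (GFP) were combined 1:1 in LB containing a subinhibitory antibiotic dose set each day, then dispensed at 5 µL/well onto 150 μM compound (1.5% DMSO) in 1536-well plates as a single replicate. After 20 h at 37 °C and 90% humidity without shaking, DsRed (540/590) and GFP (485/520) were read. Each channel was scaled per plate between the medians of the single-strain controls, and plates with high untreated ratios and rows with DsRed/GFP >10 were excluded.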

Compared with `CC(C)NCC(O)COc1ccc(CC(N)=O)cc1` (configuration not stated), `Nc1ccc(C(=O)O)cc1` is higher in “normalized GFP fluorescence” value: 0.323 for the first, 0.617 for the second.

First: N#Cc1ccc(C(c2ccc(C#N)cc2)n2cncn2)cc1
Second: Clc1ccc2c(c1)C(N1CCNCC1)=Nc1ccccc1O2
The “normalized GFP fluorescence” value of the first is higher: 0.628 for the first, 0.114 for the second.

Going from `CC(=O)OCC(=O)[C@@]12N=C(C)O[C@@H]1C[C@H]1[C@@H]3CCC4=CC(=O)C=C[C@]4(C)[C@H]3[C@@H](O)C[C@@]12C` to `CC1(C)O[C@@H]2C[C@H]3[C@@H]4CCC5=CC(=O)C=C[C@]5(C)[C@H]4[C@@H](O)C[C@]3(C)[C@]2(C(=O)CO)O1`, the “normalized GFP fluorescence” value rises from 0.231 to 0.387.

Compared with `CCCSc1ccc2[nH]c(NC(=O)OC)nc2c1`, `CCCN(CCC)CCc1cccc2c1CC(=O)N2` is lower in “normalized GFP fluorescence” value: 0.251 for the first, 0.224 for the second.

Compared with `NS(=O)(=O)c1cc(C2(O)NC(=O)c3ccccc32)ccc1Cl` (configuration not stated), `NS(=O)(=O)c1cc2c(cc1Cl)N=CNS2(=O)=O` is higher in “normalized GFP fluorescence” value: 0.344 for the first, 0.373 for the second.

First: C1CCC(C(CC2CCCCN2)C2CCCCC2)CC1 (configuration not stated)
Second: Cc1nc2n(c(=O)c1CCN1CCC(c3noc4cc(F)ccc34)CC1)CCCC2O (configuration not stated)
The “normalized GFP fluorescence” value of the first is lower: 0.000248 for the first, 0.379 for the second.

First: COCCOC(=O)C1=C(C)NC(C)=C(C(=O)OC/C=C/c2ccccc2)C1c1cccc([N+](=O)[O-])c1 (configuration not stated) [Cilnidipine]
Second: CC1=NN(c2ccccc2)C(=O)C1 [Edaravone (MCI-186)]
The “normalized GFP fluorescence” value of the first is lower: 0.176 for the first, 0.706 for the second.

Going from `Nc1ccn([C@H]2CC[C@@H](CO)O2)c(=O)n1` to `C[C@@H]1O[C@@H](OC[C@H]2O[C@@H](Oc3c(-c4ccc(OCCO)c(OCCO)c4)oc4cc(OCCO)cc(O)c4c3=O)[C@H](O)[C@@H](O)[C@@H]2O)[C@H](O)[C@H](O)[C@H]1O` [Troxerutin], the “normalized GFP fluorescence” value rises from 0.265 to 0.934.

`O.O.O.O.O=C([O-])CC(O)(CC(=O)[O-])C(=O)[O-].[Li+].[Li+].[Li+]` was tested, and the “normalized GFP fluorescence” value was 0.18.
